The text below walks through data of PubChem BioAssay (NCI).

This is part of a sample that, as a whole, favours compounds with a hit. Of some 83,000 tested, about 20% had one in any assay.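 Testing used 96-well plates and a 48-hour single-concentration exposure. Example: -40 means 40% of the starting cells died.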 Unmarked numbers belong to inactive results. Activity calls are given as the source filed them. Rule for the calls: active = growth percent below 10; inactive = the rest.

For this assay, the system named is SN12C renal. As to the kind of experiment: NCI-60 one-dose screen, 48 h (100 = growth as untreated, 0 = no growth, -100 = all killed). Particulars: 10 µM unless noted.
With `CC(=O)OC[C@]12CC[C@@H]([C@@H](C)c3nnc(-c4ccncc4)o3)[C@@H]1[C@H]1CC[C@@H]3[C@@]4(C)CC[C@H](OC(C)=O)C(C)(C)[C@@H]4CC[C@@]3(C)[C@]1(C)CC2`, the growth is 87.1%.

For `CN(Cc1ccccc1)c1nc(Cl)c(C2CC(c3ccccc3)=NN2c2ccccc2)s1` (configuration not stated), the growth was 103%.

Regarding `CSc1nc(C)c([N+](=O)[O-])c(N)n1`, the growth is 99.1%.

For the compound `CN1CCN(Cc2ccc(NC(=O)c3cncc(C#Cc4cnc(N)c5ccc(F)cc45)c3)cc2C(F)(F)F)CC1`, the growth is 13.2%.

As for `CN1CCN(C(=O)[C@@]2(C)CC[C@]3(C)CC[C@]4(C)C(=CC[C@@H]5[C@@]6(C)CCC(=O)NC(C)(C)[C@@H]6CC[C@]54C)[C@@H]3C2)CC1`, the growth is 58%.

`COc1ccc(/C=C2\CN(C(=O)C(Cl)Cl)C/C(=C\c3ccc(OC)cc3)C2=O)cc1`: the growth was -38.9% (active).

Take `O=C(NNc1cnccn1)c1nc2cc(F)ccc2n2cccc12`: the growth is 13.5%.

In the case of `COc1cc(/C=C2\CN(S(=O)(=O)c3ccccc3)C/C(=C\c3cc(CN4CCCCC4)c(O)c(OC)c3)C2=O)cc(CN2CCCCC2)c1O`, the growth was -42.4% (active).

With `COc1ccc(/C=C/C(c2cc(OC)c(OC)c(OC)c2)n2ccnc2)cc1O` (configuration not stated), the growth is 57.2%.

`C/C=C(/C)n1cnc2c(Nc3ccccn3)nc(Cl)nc21`: the growth is 94.1%.

On to `Oc1ccc(/C=C/c2ccc(O)cc2)cc1`, for which the growth is 62.5%.

Turning to `C#CCOc1cccc(-c2ncnc3cc(NC(=O)C=C)ccc23)c1`, the growth was 15%.
